From PubChem BioAssay (NCI)
About 83,000 compounds went through this panel and 20% of them were active in at least one assay; those are over-represented in the sample as a whole.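 Treatment: one concentration, 48 hours, 96-well format. Scoring: percent growth, with anything below 10 considered active.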 A number with no mark means an inactive call. The source made the active and inactive calls.

system: SR leukemia; experiment: NCI-60 one-dose screen, 48 h (100 = growth as untreated, 0 = no growth, -100 = all killed); details: 10 µM unless noted

Structure (SMILES) | growth
Cc1cc(N2CCOCC2)nc(N[C@@H]2CCC[C@H](Nc3ccnc4cc(Cl)ccc34)C2)n1 | -36.9% (active)
COc1ccc(C2CC(c3ccc4ccccc4c3)=NN2/C=C2\SC(=S)N(NC(=O)Cc3ccccc3Nc3c(Cl)cccc3Cl)C2=O)cc1 (stereo unspecified) | 20.8%
CCC([N+](=O)[O-])S(=O)(=O)c1ccc(C)cc1 (stereo unspecified) | 113%
COc1ccc(/C=C2\Oc3cc(OCCCCN4CCCC4)ccc3C2=O)cc1 | -25.3% (active)
NC(=NCCCC1(c2ccccc2)CCCC1)Nc1ccc(Cl)cc1 | -39.7% (active)
COc1ccc(/C=C\c2cc(OC)c(OC)c(OC)c2)cc1OCC(=O)Nc1ccc2nc(C)sc2c1 | 12.2%
COc1ccc(C(=O)COc2ccc(/C=C3\COc4ccc(OC)cc4C3=O)cc2)cc1 | 2.54% (active)
COc1cc(C2CC(=O)c3ccccc3N2)cc(OC)c1OC (stereo unspecified) | 99.6%
Cc1cc(N2CCN(c3ccnc4cc(Cl)ccc34)CC2)nc(N2CCOCC2)n1 | 80.8%
Cn1ncc2c(=O)nc3c(-c4ccccc4)n[nH]n3c21 | 113%
CC(C)CC1C(=O)N2CCC[C@H]2C2(O)O[C@](NC(=O)C3C=C4c5cccc6[nH]c(Br)c(c56)C[C@H]4N(C)C3)(C(C)C)C(=O)N12 (stereo partly specified) | 28.6%
O=C(Cc1ccc(/C=C/C(=O)c2ncc[nH]2)cc1)Nc1ccc(F)cc1 | -2.77% (active)
COc1cc(-c2nn(C)nc2-c2cc3ccccc3s2)cc(OC)c1OC | 21.6%
CCOc1ccc(-n2nc(C(=O)Nc3ccccc3)nc2-c2cc(OC)c(OC)c(OC)c2)cc1 | 17%
Nc1n[nH]c2ccc([C@@H]3Nc4cc5c(cc4[C@H]4C6CCC(C6)[C@@H]34)C(=O)NC5)cc12 (stereo partly specified) | 8.36% (active)
COc1cccc(-c2nc(SCC(=O)Nc3ccc(C(=O)/C=C/c4ccc(OC)c(OC)c4)cc3)[nH]c(=O)c2C#N)c1 | 60.6%
CCCn1c(=O)[nH]c(N)c([C@H]2c3ccccc3Oc3[nH]c(=O)n(CCC)c(=O)c32)c1=O | 4.41% (active)
O=C1CC[C@H](c2ccc(O)c3c2C(=O)[C@@H]2O[C@@H]2C3=O)c2cccc(O)c21 | 2.02% (active)
Cc1cn2c(/C=C3/C(=O)Nc4c3ccc3ccccc43)c(C(F)(F)F)nc2s1 | 8.46% (active)

Structure (SMILES) | growth
O=c1nc2oc3ccc4ccccc4c3cc-2s1 | 24.3%
Cn1c(=O)[nH]c(=O)c2nc(CCC(=O)NCCC(=O)O)c(=O)[nH]c21 | 113%
COc1cc(C(=O)Oc2ccccc2OC(=O)c2cc(OC)c(OC)c(OC)c2)cc(OC)c1OC | 103%
O=C1/C(=C/c2ccccc2O)N=C2SCCCN12 | 117%
CC(C)(C)CC(C)(C)c1ccc(OCCOCC[N+](C)(C)Cc2ccccc2)cc1 | -50.8% (active)
O=Nc1c(O)c(Cl)cc2ccccc12 | 71.7%
COc1cc(Nc2cc(C)nc(N3CCN(c4ccnc5cc(Cl)ccc45)CC3)n2)cc(OC)c1 | -4.09% (active)
O=C(CCCCC(=O)N/N=C\c1ccccc1O)N/N=C\c1ccccc1O | 19.7%
C=C1c2nc3ccccc3n2C=C(c2cccc(Cl)c2)N1Cc1ccc(OC)cc1 | -17.4% (active)
CN(CCCCCl)P(=O)(OCc1ccc([N+](=O)[O-])o1)C(F)(F)c1ccc(CC(=O)NC[C@@H](O)/C=C\[C@@H](O)[C@H](CO)Cc2ccccc2)cc1 (stereo partly specified) | 47.7%
CCNc1ncnc2c1cnn2C1CCCO1 (stereo unspecified) | 94.3%
O=C(COc1ccc(-c2nc3cc(Cl)c(Cl)cc3[nH]2)cc1)N=Nc1c(O)[nH]c2ccccc12 | 9.9% (active)
O=C(CN(C(=O)Cn1c(=O)n2nnnc2c2ccccc21)c1ccccc1C(F)(F)F)Nc1ccc(C(F)(F)F)cc1 | 111%
CCCCCCN(CCCCCC)C(=N)c1ccnc2ccccc12 | 35.4%
CN1CCN(c2nc(NCCCCNc3ccnc4cc(Cl)ccc34)c3ccccc3n2)CC1 | -26.6% (active)
CC(=O)O[C@H]1[C@@H]2OC(=O)C(CSc3ccccc3)[C@@H]2C[C@H]2O[C@]2(C)CC/C=C(\C)CCC[C@@H]1C (stereo partly specified) | 58.2%
CCCCC/C(C=C(C#N)C#N)=C/c1ccccc1 | 7.75% (active)
COc1ccc(CN2c3ccccc3Oc3ccccc32)cc1F | 27.1%
Nc1ccc(-c2cc3c(Nc4ccc(Oc5cccc(C(F)(F)F)c5)c(Cl)c4)ncnc3s2)cc1 | 50.4%

system: RPMI-8226 leukemia; experiment: as above; details: 10 µM unless noted

Structure (SMILES) | growth
Cc1cc(N2CCOCC2)nc(N[C@@H]2CCC[C@H](Nc3ccnc4cc(Cl)ccc34)C2)n1 | -45.6% (active)
COc1ccc(C2CC(c3ccc4ccccc4c3)=NN2/C=C2\SC(=S)N(NC(=O)Cc3ccccc3Nc3c(Cl)cccc3Cl)C2=O)cc1 (stereo unspecified) | -10.1% (active)
CCC([N+](=O)[O-])S(=O)(=O)c1ccc(C)cc1 (stereo unspecified) | 106%
COc1ccc(/C=C2\Oc3cc(OCCCCN4CCCC4)ccc3C2=O)cc1 | 80.7%
NC(=NCCCC1(c2ccccc2)CCCC1)Nc1ccc(Cl)cc1 | -24.2% (active)
COc1ccc(/C=C\c2cc(OC)c(OC)c(OC)c2)cc1OCC(=O)Nc1ccc2nc(C)sc2c1 | -8.5% (active)
COc1ccc(C(=O)COc2ccc(/C=C3\COc4ccc(OC)cc4C3=O)cc2)cc1 | -5.51% (active)
COc1cc(C2CC(=O)c3ccccc3N2)cc(OC)c1OC (stereo unspecified) | 91.3%
Cc1cc(N2CCN(c3ccnc4cc(Cl)ccc34)CC2)nc(N2CCOCC2)n1 | 59%
Cn1ncc2c(=O)nc3c(-c4ccccc4)n[nH]n3c21 | 123%
CC(C)CC1C(=O)N2CCC[C@H]2C2(O)O[C@](NC(=O)C3C=C4c5cccc6[nH]c(Br)c(c56)C[C@H]4N(C)C3)(C(C)C)C(=O)N12 (stereo partly specified) | 11.1%
O=C(Cc1ccc(/C=C/C(=O)c2ncc[nH]2)cc1)Nc1ccc(F)cc1 | -17.9% (active)
COc1cc(-c2nn(C)nc2-c2cc3ccccc3s2)cc(OC)c1OC | 20.7%
CCOc1ccc(-n2nc(C(=O)Nc3ccccc3)nc2-c2cc(OC)c(OC)c(OC)c2)cc1 | 47.4%
Nc1n[nH]c2ccc([C@@H]3Nc4cc5c(cc4[C@H]4C6CCC(C6)[C@@H]34)C(=O)NC5)cc12 (stereo partly specified) | 34.6%
COc1cccc(-c2nc(SCC(=O)Nc3ccc(C(=O)/C=C/c4ccc(OC)c(OC)c4)cc3)[nH]c(=O)c2C#N)c1 | 93.3%
CCCn1c(=O)[nH]c(N)c([C@H]2c3ccccc3Oc3[nH]c(=O)n(CCC)c(=O)c32)c1=O | 81.7%
O=C1CC[C@H](c2ccc(O)c3c2C(=O)[C@@H]2O[C@@H]2C3=O)c2cccc(O)c21 | -3.81% (active)
Cc1cn2c(/C=C3/C(=O)Nc4c3ccc3ccccc43)c(C(F)(F)F)nc2s1 | 14.7%

Structure (SMILES) | growth
O=c1nc2oc3ccc4ccccc4c3cc-2s1 | 14.7%
Cn1c(=O)[nH]c(=O)c2nc(CCC(=O)NCCC(=O)O)c(=O)[nH]c21 | 111%
COc1cc(C(=O)Oc2ccccc2OC(=O)c2cc(OC)c(OC)c(OC)c2)cc(OC)c1OC | 76.2%
O=C1/C(=C/c2ccccc2O)N=C2SCCCN12 | 103%
CC(C)(C)CC(C)(C)c1ccc(OCCOCC[N+](C)(C)Cc2ccccc2)cc1 | -60.3% (active)
O=Nc1c(O)c(Cl)cc2ccccc12 | 40.1%
COc1cc(Nc2cc(C)nc(N3CCN(c4ccnc5cc(Cl)ccc45)CC3)n2)cc(OC)c1 | -13.5% (active)
O=C(CCCCC(=O)N/N=C\c1ccccc1O)N/N=C\c1ccccc1O | 50.2%
C=C1c2nc3ccccc3n2C=C(c2cccc(Cl)c2)N1Cc1ccc(OC)cc1 | -15.6% (active)
CN(CCCCCl)P(=O)(OCc1ccc([N+](=O)[O-])o1)C(F)(F)c1ccc(CC(=O)NC[C@@H](O)/C=C\[C@@H](O)[C@H](CO)Cc2ccccc2)cc1 (stereo partly specified) | 77.1%
CCNc1ncnc2c1cnn2C1CCCO1 (stereo unspecified) | 98.5%
O=C(COc1ccc(-c2nc3cc(Cl)c(Cl)cc3[nH]2)cc1)N=Nc1c(O)[nH]c2ccccc12 | 8.82% (active)
O=C(CN(C(=O)Cn1c(=O)n2nnnc2c2ccccc21)c1ccccc1C(F)(F)F)Nc1ccc(C(F)(F)F)cc1 | 103%
CCCCCCN(CCCCCC)C(=N)c1ccnc2ccccc12 | 50.2%
CN1CCN(c2nc(NCCCCNc3ccnc4cc(Cl)ccc34)c3ccccc3n2)CC1 | -8.38% (active)
CC(=O)O[C@H]1[C@@H]2OC(=O)C(CSc3ccccc3)[C@@H]2C[C@H]2O[C@]2(C)CC/C=C(\C)CCC[C@@H]1C (stereo partly specified) | 51.6%
CCCCC/C(C=C(C#N)C#N)=C/c1ccccc1 | -14.1% (active)
COc1ccc(CN2c3ccccc3Oc3ccccc32)cc1F | 61.5%
Nc1ccc(-c2cc3c(Nc4ccc(Oc5cccc(C(F)(F)F)c5)c(Cl)c4)ncnc3s2)cc1 | 53.1%
